From PubChem BioAssay
Rows were chosen to be rich in hits. Some 2.2% of all compounds tested hit in one or more screens of this group.
CHO-K1 Ca ag: counter-screen for M1 agonists: effect in parental CHO-K1 cells; Fluo-8 calcium fluorescence; scaled to maximal ATP response, vehicle zero; 0.48% of 360,000 active; activation, % at 3 µM; in the data active = activation above about 15%;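 also: untransfected CHO-K1 host cells lacking M1 receptor as counterscreen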
ANO1 activ: TMEM16A chloride channel activators or potentiators, primary screen, cell-based, HTS; 0.3% of 340,000 active; B-score at 10 µM; HEK293 TMEM16A/YFP-H148Q/I152L, iodide quench fluorescence; hits give low values; Anoctamin-1 (Mus musculus), Q8BHY3;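 active = fluorescence-ratio B-score plate-corrected deviation score at least 3 library SD below zero, with starting fluorescence score within 5 deviations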;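 also: channel opened by trigger with iodide after compound preincubation; score built on the fluorescence ratio of max minus min over baseline; more negative score means more quench and so TMEM16A activation or potentiation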
NTR1 ag: agonists of human NTR1, primary screen, imaging, U2OS cells, beta-arrestin-GFP, high content. Neurotensin receptor type 1 (Homo sapiens), P30989. NTR1-U2OS beta-arrestin-GFP spot imaging, agonist mode. activation, % at 20 µM. 0.17% of 330,000 active. AID 493036, 2011;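 active = activation at or above 40% of the spot to cytoplasm intensity ratio, with at least 20 cells analyzed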
Target sequence (P30989 whole entry, looked up): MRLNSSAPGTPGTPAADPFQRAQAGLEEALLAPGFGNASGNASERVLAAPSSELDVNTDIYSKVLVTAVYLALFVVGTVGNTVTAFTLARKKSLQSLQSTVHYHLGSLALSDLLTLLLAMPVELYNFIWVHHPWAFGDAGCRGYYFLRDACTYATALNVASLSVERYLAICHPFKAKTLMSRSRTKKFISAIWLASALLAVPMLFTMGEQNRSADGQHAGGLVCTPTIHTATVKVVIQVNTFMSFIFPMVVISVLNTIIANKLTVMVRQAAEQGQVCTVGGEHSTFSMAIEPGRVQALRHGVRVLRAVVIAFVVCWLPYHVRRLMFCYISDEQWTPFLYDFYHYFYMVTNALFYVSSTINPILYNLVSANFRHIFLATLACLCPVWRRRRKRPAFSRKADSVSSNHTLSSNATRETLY
M1 PAM parental: nonselective calcium activators in parental CHO-K1 cells, primary screen, counter-screen for M1 PAM project, cell-based, Fluo-8 calcium fluorescence, full deck, 1536-well. ATP EC20; 0% at ATP EC20, 100% at ATP max. activation, % at 3 µM. 0.02% of 360,000 active;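 active = activation above the run cutoff, the mean activation of all test compounds plus 3 SD, cut at about 40% in these data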;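 also: peak over basal fluorescence ratio in a 140 s read after ATP addition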
ANO1 block: TMEM16A chloride channel inhibitors, primary screen, cell-based, HTS; Anoctamin-1 (Mus musculus), Q8BHY3; HEK293 TMEM16A/YFP iodide influx fluorescence, ionomycin; normalized B-score (activity score, 25-100; higher = stronger inhibition) at 10 µM; 1.2% of 310,000 active;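 active = ratio plate-corrected score three or more library SD toward inhibition, starting fluorescence score within five deviations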;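 also: score derived from kinetic fluorescence span divided by baseline fluorescence per well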
CHO-K1 Ca antag: nonselective inhibitor or artifact in parental CHO-K1 cells; ATP-induced calcium, Fluo-8 fluorescence; inhibition, % at 3 µM; 0.6% of 360,000 active; AID 602250;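 active = inhibition above a per-plate cutoff, the plate's mean sample inhibition plus 3 SD, cut at about 24% in these data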
TMEM16A reconf: TMEM16A chloride channel inhibitors, confirmation, cell-based, re-confirmation. inhibition, % at 10 µM. 39% of 2,300 active. shares compounds with ANO1 block. AID 652189, 2013. HEK293 TMEM16A/YFP-H148Q, iodide quench fluorescence; ionomycin added to raise cell calcium;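 active = mean duplicate percent inhibition, scaled so buffer wells are 0 and the reference blocker 100, over three buffer SD above buffer mean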
HEK293 Ca mobil: calcium mobilization in TMEM16A/YFP HEK293 cells, confirmation, counter-screen for TMEM16A inhibitor project; shares compounds with ANO1 block; Fluo4 calcium mobilization; calcium response (% of ionomycin), % at 10 µM; 2% of 2,300 active; AID 652231, 2013;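 active = duplicate-averaged calcium signal over 20% of the ionomycin maximum, relative to buffer baseline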;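 also: each well's signal is peak minus trough fluorescence divided by its pre-addition baseline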
YFP-HEK293 quench: iodide YFP quench changes in parental YFP-HEK293, counter-screen for TMEM16A inhibitor project, cell-based; shares compounds with ANO1 block; ionomycin; YFP ratio F(max-min)/F0 at 10 µM; 2,300 tested, under 10 active;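 active = yellow fluorescent protein signal ratio exceeding the buffer control mean by over 5 SD of those controls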;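 also: ratio is mean of duplicate wells from kinetic YFP trace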
ClC-1 rat inh: ClC-1 chloride channel inhibition, selectivity assay for TMEM16A inhibitor project, cell-based, voltage-dependent ClC-1; 2,300 tested, under 10 active; ratio percent, % at 10 µM; AID 652236, 2013; CHO ClC-1-YFP, iodide influx fluorescence quench; iodide control reads 0, buffer control 100; shares compounds with ANO1 block;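 active = duplicate-mean ratio percent above the mean of iodide-only control wells, which defines zero, plus 5 of their SD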;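 also: higher percent means stronger block of ClC-1 iodide influx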
A number is an active result; – = inactive; · = no result shown.

SMILES | CHO-K1 Ca ag | ANO1 activ | NTR1 ag | M1 PAM parental | ANO1 block | CHO-K1 Ca antag | TMEM16A reconf | HEK293 Ca mobil | YFP-HEK293 quench | ClC-1 rat inh
CC(Oc1ccccc1)C(=O)Nc1ccc(NC(=O)c2ccccc2)cc1 (stereo not given) | – | – | – | – | – | – | · | · | · | ·
Cc1ccc(S(=O)(=O)N2CCOCC2)cc1NC(=O)CN1C(=O)NC(C)(c2ccc(Cl)cc2Cl)C1=O (stereo not given) | – | – | – | – | · | – | · | · | · | ·
CC1=C(NCCc2ccccc2)CCC1=O | – | – | – | – | – | – | · | · | · | ·
CCOc1cc(C(=S)N2CCC(O)CC2)ccc1OS(=O)(=O)c1ccc(Br)cc1 | – | – | – | – | 25 | – | – | – | – | –
CC(C)c1ccc(NC(=O)CSc2n[nH]c(=O)n2Cc2ccco2)cc1 | – | – | – | – | 25 | – | 20.0% | – | – | –
COc1ccc(C2(O)CCN(CC(=O)Nc3nc(-c4ccccc4)cs3)CC2)cc1 | – | – | – | – | 25 | – | 36% | – | – | –
O=C(O)CC1NC(=S)N(Cc2ccccc2)C1=O (stereo not given) | – | · | · | – | · | – | · | · | · | ·
O=C(NCc1ccc(Cl)cc1Cl)c1ccccn1 | – | – | – | – | 25 | – | – | – | – | –
CCN1CCN(c2nc3ccccc3nc2C(C#N)S(=O)(=O)c2ccc(C)c(C)c2)CC1 (stereo not given) | – | – | – | – | – | – | · | · | · | ·
CNc1ncnc2c1ncn2[C@H]1CN(CCN2CCOCC2)C[C@@H](CO)O1 | – | · | · | – | · | – | · | · | · | ·
Cc1cc(C)c(S(=O)(=O)Nc2ccccc2-c2ccccc2)c(C)c1 | – | – | – | 44 | 25 | – | – | – | – | –
Cc1ccc(NC(=O)CSc2nnnn2C2CCCC2)cc1S(=O)(=O)N1CCOCC1 | – | – | – | – | · | – | · | · | · | ·
O=C(O)c1c(NC(=O)c2cccc3ccccc23)sc2c1CCC2 | – | – | – | – | 100 | – | 24% | – | – | –
COc1ccc2ccccc2c1C=NN1CCCCC1 | – | · | · | – | · | – | · | · | · | ·
CCCCCCn1c(=O)n2n(c1=O)C[C@]1(OC(=O)NCc3ccco3)CN(S(=O)(=O)c3ccc(C)cc3)C[C@]1(O)C2 | – | · | · | – | · | – | · | · | · | ·
CC(C)(C)n1nnnc1C(c1cc2ccccc2o1)N1CCCCC1 (stereo not given) | – | · | · | – | · | – | · | · | · | ·
CC(C)C(=O)c1cc2c(cc1NC(=O)c1ccccc1)OCCO2 | – | – | – | – | 100 | – | – | – | – | –
NS(=O)(=O)c1ccc(NC(=O)c2ccc(S(=O)(=O)N3CCc4ccccc43)cc2)cc1 | – | – | – | – | – | – | · | · | · | ·
CCOc1cc(N2CCOCC2)c(OCC)cc1NC(=O)CSc1ncccc1C(=O)O | – | – | – | – | · | – | · | · | · | ·
CCCNC(=O)C1(C)CCCN(C(=O)c2cccc(Cl)c2)C1 (stereo not given) | – | · | · | – | · | – | · | · | · | ·
CCOc1cccc(C(=O)N2CCCCC2c2cccnc2)c1 (stereo not given) | – | – | – | – | – | – | · | · | · | ·
CC(Sc1nc(-c2ccccc2)cc(C(F)(F)F)n1)C(=O)N1CCCCC1 (stereo not given) | – | – | – | – | – | – | · | · | · | ·
COc1ccc(C)cc1NC(=O)c1ccc(CN2CCc3ccccc3C2)cc1 | – | – | – | – | – | – | · | · | · | ·
Cc1ccc(CNC(=O)CCNS(=O)(=O)c2cccc3nsnc23)cc1 | – | – | – | – | 100 | – | – | – | – | –
Cc1nc(C)c(-c2ccc(SCC(=O)Nc3ccc(F)cc3F)nn2)s1 | – | – | – | – | 25 | – | – | – | – | –
SMILES | CHO-K1 Ca ag | ANO1 activ | NTR1 ag | M1 PAM parental | ANO1 block | CHO-K1 Ca antag | TMEM16A reconf | HEK293 Ca mobil | YFP-HEK293 quench | ClC-1 rat inh
COc1ccc(C2CC(=O)c3c(C)nc(N4CCN(Cc5ccccc5)CC4)nc3C2)cc1OC (stereo not given) | – | – | – | – | 100 | – | 26% | – | – | –
Cc1c(Cl)c(C(=O)NC2C3CC4CC(C3)CC2C4)nn1C (stereo not given) | – | – | – | – | 100 | – | – | – | – | –
CNc1ncnc2c1cnn2C1CCCCO1 (stereo not given) | – | – | · | – | · | – | · | · | · | ·
CCCc1ccc(C(=O)NC(=O)c2ccccc2O)cc1 | – | – | – | – | 100 | – | 34% | 22% | – | –
CC(C)Cn1c(Cc2ccccc2)n[nH]c1=S | – | – | – | – | 100 | – | – | – | – | –
Cc1[nH]n(-c2ccccc2)c(=O)c1N=Nc1c(O)cc(S(=O)(=O)N(C)C)c2ccccc12 | – | – | – | – | 100 | – | 48.0% | – | – | –
COC(=O)c1ccccc1CSc1nsc(/C=C/N(C)C)c1C#N | – | – | – | – | 25 | – | 19.0% | – | – | –
CC(=O)NCCC(Cc1ccccc1)c1ccco1 (stereo not given) | – | – | – | – | 100 | – | – | – | – | –
Cc1ccccc1NC(=O)CCCSc1nc2ccccc2s1 | – | – | – | – | 100 | – | – | – | – | –
CCOC(=O)C(C)On1c(-c2ccccc2)nc2ccc([N+](=O)[O-])cc21 (stereo not given) | – | – | – | – | – | – | · | · | · | ·
CCc1nc2c(OCC(=O)c3ccc(Cl)cc3Cl)cccn2c1N(C)C(=O)COc1ccccc1 | – | · | · | – | · | – | · | · | · | ·
CC(=O)Nc1ccc(/C=N/N2C(=O)NC(C)(c3ccc(OC(F)F)cc3)C2=O)cc1 (stereo not given) | – | -13.3 | – | – | 100 | – | 93.0% | – | – | –
COc1ccc(C(=O)Nc2ccc(S(=O)(=O)N3CCc4ccccc43)cc2)cc1 | – | – | – | – | 100 | – | 34.0% | – | – | –
c1ccc(-c2ccc(-c3nc(-c4ccccn4)no3)cc2)cc1 | – | – | – | – | 25 | – | – | – | – | –
O=c1ccn([C@@H]2O[C@H](CNCc3c(OCc4ccccc4F)ccc4ccccc34)[C@@H](O)[C@H]2O)c(=O)[nH]1 | – | · | · | – | · | – | · | · | · | ·
